High-throughput results deposited in PubChem by National Center for Advancing Translational Sciences (NCATS).
12-LOX inh – ALOX12 (human) lipoxygenase inhibition | P18054 | purified 12hLO, xylenol orange hydroperoxide absorbance | Potency, µM (doses to about 108 µM), without a hit: at the highest dose activity change, negative = inhibition, most hits filed as inhibitors | 1.1% of 580,000 active; note: potency is the fitted concentration of half-maximal effect
Target sequence (P18054 whole entry, looked up): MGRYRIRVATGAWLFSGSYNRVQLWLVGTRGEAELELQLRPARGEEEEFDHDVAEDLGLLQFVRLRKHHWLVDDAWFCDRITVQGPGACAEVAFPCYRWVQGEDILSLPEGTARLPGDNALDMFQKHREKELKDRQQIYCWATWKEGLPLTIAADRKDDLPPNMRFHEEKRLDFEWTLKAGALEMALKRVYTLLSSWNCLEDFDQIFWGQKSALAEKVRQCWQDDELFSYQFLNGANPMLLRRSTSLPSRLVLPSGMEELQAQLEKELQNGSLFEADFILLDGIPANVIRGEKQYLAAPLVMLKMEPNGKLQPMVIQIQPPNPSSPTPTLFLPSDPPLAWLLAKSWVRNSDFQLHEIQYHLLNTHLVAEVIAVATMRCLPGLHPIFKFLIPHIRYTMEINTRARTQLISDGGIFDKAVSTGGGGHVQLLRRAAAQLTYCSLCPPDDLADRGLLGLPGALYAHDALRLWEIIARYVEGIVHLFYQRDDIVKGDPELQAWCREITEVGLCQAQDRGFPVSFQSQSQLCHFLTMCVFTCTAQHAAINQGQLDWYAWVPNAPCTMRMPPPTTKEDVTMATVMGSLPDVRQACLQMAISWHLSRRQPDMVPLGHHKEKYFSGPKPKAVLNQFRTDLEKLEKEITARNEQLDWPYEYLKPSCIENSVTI
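Purified human 12hLO (150 nM final) in 25 mM Hepes, 0.01% Triton X-100, pH 7.0 was preincubated 15 min at room temperature with compound. Then 40 uM arachidonic acid was added, 30 min. Hydroperoxide was read by Fe-XO absorbance ratio 573/405 nm.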
HT1080 IDH1KD tx – kills HT-1080 cells with IDH1 knockdown. HT-1080 IDH1 knockdown viability, ATP luminescence, 48 h. Potency, µM (top dose mostly 46.1 µM), for the others: top-dose activity, negative = toxicity, usual class: cytotoxic. 2% of 360,000 active. AID 686971;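 note: potency is the fitted concentration of half-maximal effect; 0% = DMSO wells and -100% = cell-free medium wells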
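IDH1KD HT-1080 cells, 750/well, RPMI + 5% FBS; compound pinned after 2 h settling; 48 h, 37 °C; CellTiter-Glo luminescence; % activity normalised to DMSO and no-cell wells; curves fitted, classed by r2 and efficacy.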
TDP1 cell noCPT – qHTS for Inhibitors of human tyrosyl-DNA phosphodiesterase 1 (TDP1): qHTS in cells in absence of CPT; DT40 Tdp1-/- hTDP1 cells, no CPT, ATP luminescence, 48 h; Potency, µM (series often up to 46.2 µM), for the others: at the top dose activity change, negative = growth inhibition, actives largely listed as inhibitors; 15% of 420,000 active; AID 686978, 2013; note: potency is the fitted concentration of half-maximal effect; nearly all actives have a fitted effect of over 55% in size
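Seeded 400 DT40-hTDP1 cells/well (vehicle DMSO, no 20 nM CPT); pinned compounds; ≥48 hr at 37 °C; CellTiter-Glo luminescence as viability measure.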
HT1080NT lethal – kills 2HG-producing HT-1080-NT fibrosarcoma cells. HT-1080-NT fibrosarcoma viability, CellTiter-Glo ATP luminescence, 48 h. 1.6% of 360,000 active. Potency, µM (doses to about 46.1 µM), inactives show at the highest dose activity, negative = less viability, usual class: cytotoxic;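 note: NT is the 2HG producing partner of a matched IDH1 knockdown line; potency is the fitted concentration of half-maximal effect; 0% = DMSO-treated cells and -100% = media-only wells without cells; nearly all actives have a fitted effect of over 55% in size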
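HT-1080-NT fibrosarcoma cells (2HG-overproducing), 750 cells/well in RPMI with 5% FBS, dosed after 2 h and incubated 48 h at 37C. CellTiter-Glo luminescence normalized to DMSO and no-cell wells; concentration-response curves fitted and classed.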
IL1B secr inh – inflammasome signaling inhibition, IL-1 beta readout; THP-1 LPS/ATP IL-1B secretion, AlphaLISA, 16 h; stronger effect = lower value; 4.7% of 360,000 active; activity change, % at 57.5 µM; in the data active = activity change below about -50%; inconclusive = mostly about -30% to -49%
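Secreted IL-1B measured by AlphaLISA bead assay after 16 h compound exposure of THP-1 cells; compounds (final up to 57.5 uM) added 1 h before LPS (250 ng/mL) and ATP (1.25 mM) stimulation; lower signal means less secretion.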
TDP1 cell CPT – DT40-hTDP1 cell growth loss with CPT; 12% of 420,000 active; chicken DT40 Tdp1-/-;hTDP1 cells + 20 nM CPT, ATP luminescence, 48 h; Potency, µM (highest dose often 46.2 µM), without a hit: at the highest dose activity change, negative = growth inhibition, hits mostly inhibitors; AID 686979; note: potency is the fitted concentration of half-maximal effect; nearly all actives have a fitted effect of over 55% in size
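Cell growth measured by CellTiter-Glo luminescence after a minimum 48 h, 37 C compound exposure with 20 nM CPT in Tdp1-knockout DT40 cells stably expressing hTDP1, seeded 400/well; qHTS titration format.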
Starred values were filed as active, the others as inactive; ? = inconclusive; · = no result given; ! = not confirmed by another sample; [ ] = dose if it differs, or a comment. The sample as a whole holds a higher share of hits than the screen did. Unless noted, calls come from the whole dose curve; as a rule, active = well fitted curve in the direction sought with a large enough effect; inconclusive = small, poorly fitted or top-dose-only effect, or another doubt; inactive = no such curve, though single readings can be large; an effect the other way counts as inactive or inconclusive. Unless noted, % is set by controls: 0 for no effect and ±100 for the full control effect.

SMILES | 12-LOX inh | HT1080 IDH1KD tx | TDP1 cell noCPT | HT1080NT lethal | IL1B secr inh | TDP1 cell CPT
CCCCOc1ccc(C2=NC(c3cccs3)=Nc3ccc(OC)cc3N2)cc1 | -22% | · | ? | · | · | -26%
CCCCCc1ccc(-c2ccc(OC(F)F)cc2)nc1 | 9% | · | · | · | · | ·
COc1ccc(NC(=O)C(c2ccc(C)cc2)N(C)C(=O)Cc2cccs2)cc1 (stereo unspecified) | 8% | 4% | ? | -2% | -16 | ?
O=C(c1ccccc1[N+](=O)[O-])n1cnc2ccccc21 | -9% | 1% | -5% | -1% | -9 | 10%
CC(=O)C1=C(O)CCCC1=NCc1nc2ccccc2[nH]1 | 20% | -2% | ? | -1% | -9 | 2%
Cn1c(N)c(C(=O)CCl)c(=O)n(Cc2ccccc2)c1=O | 1% | 6% | 5.8µM* | -2% | -97* | 2.3µM*
CCN1C(=O)[C@H]2[C@@H](c3ccc(-c4ccccc4)c(OC)c3)N[C@@](CC(C)C)(C(=O)OC)[C@H]2C1=O | 3% | -5% | 15µM* | -3% | 0 | 18µM*
Cc1cccc(NC(=O)CN2CCN(C(=O)CC(C)NC(=O)c3ccccc3)CC2)c1C (stereo unspecified) | 34% | · | · | · | · | ·
OCC1CCN(c2ccccc2)C1 (stereo unspecified) | -30% | · | · | · | · | ·
Cc1ccc(OCCCn2c(CO)nc3ccccc32)cc1 | 3% | -10% | ? | -1% | -6 | ?
CCN(Cc1ccccc1)c1ccc(/C=C/c2ccnc3ccccc23)cc1 | · | · | 11µM* | · | · | ?
O=C(Nc1ncc(Cc2cccc(Cl)c2)s1)C1=NCCN1 | 10% | 0% | ? | 20µM* | -4 | 16µM*
C[c-]1[c-](C)[c-](C)[c-](C)[c-]1C.[Fe].c1cc2nccc(N3CCCC3)[c-]2c1 (stereo unspecified) | -21% | 3% | 6.5µM* | -11% | 0 | 8.2µM*!
CCCCOC(=O)c1ccc(Nc2nc3ccc(C(=O)c4ccccc4)cc3n3cnnc23)cc1 | -15% | · | 16µM* | · | · | 21µM*
CC1CCc2nc(/C(C#N)=C/c3cccnc3)sc2C1 (stereo unspecified) | -3% | ? | ? | -4% | -22 | 21µM*
CN(C)CCN(C(=O)c1ccc2ccccc2c1)c1nc2cc3c(cc2s1)OCO3 | ? | -5% | 23µM* | -10% | -5 | ?
Cc1nn(-c2ccccc2)c(Cl)c1/C=N/NC(=O)c1ccccc1NS(=O)(=O)c1cccs1 | -12% | ? | ? | ? | 0 | -27%
Cn1c(=O)c2cc(NC(=S)NC3CCCCC3)ccc2n1Cc1cccc(C(F)(F)F)c1 | ? | -15% | ? | -17% | -27 | ?
CCOc1cc(/C=N/NC(=O)Cn2nc([N+](=O)[O-])cc2C)cc(Br)c1OCc1ccccc1C | 0% | ? | ? | ? | 9 | 23µM*
O=C(Nc1ccccc1C(=O)OCc1cc(=O)n2ccsc2n1)c1cccc(F)c1 | -18% | · | 12µM* | · | · | 18µM*
CC(c1nc2ccccc2[nH]1)n1c(=O)c(-c2ccco2)nc2ccccc21 (stereo unspecified) | 13µM* | -9% | 18µM* | -18% | ? | 13µM*
COc1ccc2nc(-c3ccc4c(c3)OCO4)cc(C(=O)NCCN3CCOCC3)c2c1 | 40µM* | · | · | · | · | ·
O=C(NC(=S)N1CCc2ccccc21)c1ccccc1 | -24% | -17% | 18µM* | -16% | 16 | 21µM*
Cc1ccc(-n2ncc(C(=O)NCc3ccccn3)c2C2CCN(C(=O)OC(C)(C)C)CC2)c(C)c1 | -20% | · | 21µM* | · | · | ?
C=CCN(CC=C)C(=O)c1ccc2nc(Cc3ccc(OC)c(OC)c3)oc2c1 | 9% | ? | 4.6µM* | -25% | ? | ?
SMILES | 12-LOX inh | HT1080 IDH1KD tx | TDP1 cell noCPT | HT1080NT lethal | IL1B secr inh | TDP1 cell CPT
CCOC(=O)c1cc(-c2ccccc2)nc2c1c(C)nn2-c1ccccn1 | -18% | 2%[9.24 µM] | ? | ? | ? | ?
CN(C)c1ccc(C=O)cc1 | 8% | · | 10% | · | · | -8%
O=C(CSc1nnc(-c2ccccc2O)o1)Oc1ccc(OCc2ccccc2)cc1 | 7% | ? | 13µM* | ? | 17 | 13µM*
O=C(Cn1c(SCC(=O)Nc2ccc(F)cc2)nc2ccccc21)NCc1ccc(Cl)cc1 | -24% | · | 13µM* | · | · | ?
CC(=O)NC(=S)Nc1ccc(NC(=O)c2cccc(Cl)c2)cc1 | 41% | · | · | · | · | ·
COc1cc(-c2noc(C)c2/C=C/c2ccc(C(=O)O)cc2)cc(OC)c1OC | ? | 18µM* | ? | ? | 6 | ?
O=C1/C(=C/c2cccnc2)CCC/C1=C\c1cccnc1 | -13% | ? | 2.1µM* | ? | -107* | 2.1µM*
NC(=S)c1ncc(C(F)(F)F)cc1Cl | 34% | -6% | 7% | 7% | 11 | 4%
Cc1c(-c2ccc(Cl)cc2)c(=O)oc2ccc(OC(=O)N3CCOCC3)cc12 | 2% | · | 21µM* | · | · | ?
O=C(NNC(=O)c1cccnc1SCc1cccc([N+](=O)[O-])c1)c1ccccn1 | 7% | ? | 2.6µM* | ? | 35 | 4.6µM*
Cc1ccc2c(=O)cc(C(=O)Nc3cccc(Cl)c3)oc2c1 | -8% | · | · | · | · | ·
Cc1ccc(C(=O)NCC2Cn3cccc3C(=O)N2C)cn1 (stereo unspecified) | 43% | · | · | · | · | ·
Cc1cccc(COC[C@H](Cc2ccccc2)N2CCN(C(=O)c3cccc(Cl)c3)CCC2=O)c1 | -69% | ? | ? | -30% | -8 | ?
